The nature of assay [1]: optical density shifts of acrAB sulA E. coli – strain DRC41, OD650, 48 h, E. coli filamentation inducer project, primary screen (AID 1152).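 Further: E. coli MC1000 strain DRC41 lacking acrAB efflux pump and sulA.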 As to conditions: higher = more signal, called active from +8 up or from −8 down.
Assay [2] can be described thus: probe aLefty1 binding on compound microarray – biochemical, small-molecule microarray, 635/667 nm fluorescence, primary screen (AID 1153).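 Further: score merges spot fluorescence with signal-to-noise ratio from the scanned slide images.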 As to conditions: higher = more signal.
Assay [3] is described as follows: plasmodial surface anion channel blockers, osmotic lysis – cell-based, P. falciparum Indochina, OD700, 1 h, primary screen (AID 1154). As to conditions: P. falciparum Indochina infected RBC osmotic lysis, higher = more signal, called active from +8 up or from −8 down.
Assay [4] can be described thus: plasmodial surface anion channel blockers, osmotic lysis – cell-based, P. falciparum Indochina, OD700, 2 h, primary screen (AID 1155).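 Further: lysis reports solute entry through the parasite surface anion channel PSAC.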 As to conditions: P. falciparum Indochina infected erythrocytes, higher = more signal, called active from +8 up or from −8 down.
A short description of assay [5]: changes in parasitized red cell lysis, either direction – P. falciparum Indochina, OD700, 3 h, PSAC antagonist project, primary screen (AID 1156). The note with it: P. falciparum-infected erythrocytes, osmotic lysis, higher = more signal, called active from +8 up or from −8 down.
Assay [6] is described as follows: plasmodial surface anion channel blockers, osmotic lysis – cell-based, P. falciparum Indochina, OD700, 18 h, primary screen (AID 1157). As to conditions: P. falciparum Indochina infected erythrocytes, osmotic lysis OD700, 18 h; higher = more signal, called active from +8 up or from −8 down.
Assay [7] is described as follows: S6 kinase pathway phospho-S6 level changes – cell-based, A549, cytoblot, luminescence, serum-stimulated, primary screen (AID 1158).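 Further: serum-stimulated A549 lung adenocarcinoma cells; signal is phosphorylated S6 detected by cytoblot immunostaining with HRP secondary.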 The note with it: 5 h, higher = more signal.
For assay [8], the target named is NADPH oxidase 2 (Homo sapiens) (UniProt P04839). In words: compounds shifting NOX2 Amplex Red fluorescence – cell-based, HEK293-NOX2, PMA-stimulated, NOX inhibitor project, primary screen (AID 1159). Further: test concentration not given here. As to conditions: 45 min, higher = more signal, called active from +8 up or from −8 down.
The target of assay [9] is NADPH oxidase 4 (Homo sapiens) (UniProt Q9NPH5). In words: compounds shifting NOX4 Amplex Red fluorescence – cell-based, HEK293-NOX4, tetracycline-induced, NOX inhibitor project, primary screen (AID 1160). The note with it: HEK293-NOX4, Amplex Red H2O2 fluorescence, 45 min; higher = more signal, called active from +8 up or from −8 down.
Assay [10] has as its target NADPH oxidase 5 (Homo sapiens) (UniProt Q96PH1). Kind of assay: compounds shifting NOX5 Amplex Red fluorescence – cell-based, HEK293-NOX5, NOX inhibitor project, primary screen (AID 1161). The note with it: HEK293-NOX5, ionomycin, 45 min, higher = more signal.
Assay [11] is described as follows: compound effects on lung adenocarcinoma cell viability – A549, calcein-AM fluorescence, 48 h, basal, profiling panel (AID 1162). Further: test concentration not given here. As to conditions: higher = more signal.
Assay [12] in a line: compound effects on differentiated 3T3-L1 adipocyte viability – cell-based, 3T3-L1 adipocytes, calcein-AM fluorescence, 48 h, basal, profiling panel (AID 1163). Further: test concentration not given here. The note with it: 3T3-L1 adipocytes viability, higher = more signal.
Assay [13] can be described thus: compound effects on hepatocellular carcinoma cell viability – HepG2, calcein-AM fluorescence, 48 h, basal, profiling panel (AID 1164). Further: test concentration not given here. As to conditions: higher = more signal.
The nature of assay [14]: compound effects on multiple myeloma cell viability – MM1S, calcein-AM fluorescence, 48 h, basal, profiling panel (AID 1165). Further: test concentration not given here. As to conditions: higher = more signal.
Assay [15] can be described thus: calcein-AM signal in unstimulated myeloma cells – cell-based, calcein-AM fluorescence, 48 h, PK04 Diversity Set, profiling panel (AID 1166).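 Further: cells grown under basal conditions without added stimulus; test concentration not given here.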 The note with it: RPMI8226 myeloma viability, higher = more signal.
The nature of assay [16]: JC-1 mitochondrial signal, unstimulated HepG2 cells – cell-based, JC-1 fluorescence, 24 h, 100 nL compound, profiling panel (AID 1167). Further: test concentration not given here. As to conditions: HepG2 mitochondrial potential, higher = more signal.
A short description of assay [17]: JC-1 mitochondrial signal, unstimulated adipocytes – cell-based, JC-1 fluorescence, 3T3-L1 adipocytes, 24 h, 100 nL compound, profiling panel (AID 1168). Further: test concentration not given here. As to conditions: JC-1 mitochondrial fluorescence, higher = more signal, called active from +8 up or from −8 down.
The nature of assay [18]: JC-1 mitochondrial signal, unstimulated myeloma cells – cell-based, JC-1 fluorescence, RPMI8226, 24 h, 100 nL compound, profiling panel (AID 1169). Further: test concentration not given here. The note with it: JC-1 mitochondrial potential fluorescence, higher = more signal.
The nature of assay [19]: JC-1 mitochondrial signal, unstimulated MM1S myeloma – cell-based, JC-1 fluorescence, 24 h, 100 nL compound, profiling panel (AID 1170). Further: test concentration not given here. As to conditions: MM1S mitochondrial potential, higher = more signal.
Assay [20] is described as follows: resazurin metabolic signal in A549 cells – cell-based, resazurin fluorescence, 24 h, PK04 Diversity Set, profiling panel (AID 1171). Further: test concentration not given here. As to conditions: A549 viability, higher = more signal, called active from +8 up or from −8 down.

In PubChem BioAssay one finds z-score and composite z-score data, which are given here for eight compounds.

Calls of active or inactive are those of the source.

Chain of NADPH oxidase 2 (Homo sapiens) (P04839 whole entry, looked up): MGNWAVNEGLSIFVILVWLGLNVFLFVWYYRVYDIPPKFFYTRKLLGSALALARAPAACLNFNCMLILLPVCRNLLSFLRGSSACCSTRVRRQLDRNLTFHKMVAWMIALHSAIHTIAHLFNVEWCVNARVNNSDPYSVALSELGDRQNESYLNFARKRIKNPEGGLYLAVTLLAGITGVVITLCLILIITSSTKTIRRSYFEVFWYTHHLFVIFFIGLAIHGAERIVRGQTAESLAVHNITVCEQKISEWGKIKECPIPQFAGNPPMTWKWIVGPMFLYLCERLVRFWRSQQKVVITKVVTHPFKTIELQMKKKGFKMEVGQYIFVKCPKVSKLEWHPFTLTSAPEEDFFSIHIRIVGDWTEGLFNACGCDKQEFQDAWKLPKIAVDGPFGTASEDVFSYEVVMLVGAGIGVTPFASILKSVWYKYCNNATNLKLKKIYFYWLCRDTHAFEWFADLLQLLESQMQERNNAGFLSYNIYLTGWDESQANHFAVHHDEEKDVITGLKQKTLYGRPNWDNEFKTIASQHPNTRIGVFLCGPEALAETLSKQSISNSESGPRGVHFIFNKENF
Chain of NADPH oxidase 4 (Homo sapiens) (Q9NPH5 whole entry, looked up): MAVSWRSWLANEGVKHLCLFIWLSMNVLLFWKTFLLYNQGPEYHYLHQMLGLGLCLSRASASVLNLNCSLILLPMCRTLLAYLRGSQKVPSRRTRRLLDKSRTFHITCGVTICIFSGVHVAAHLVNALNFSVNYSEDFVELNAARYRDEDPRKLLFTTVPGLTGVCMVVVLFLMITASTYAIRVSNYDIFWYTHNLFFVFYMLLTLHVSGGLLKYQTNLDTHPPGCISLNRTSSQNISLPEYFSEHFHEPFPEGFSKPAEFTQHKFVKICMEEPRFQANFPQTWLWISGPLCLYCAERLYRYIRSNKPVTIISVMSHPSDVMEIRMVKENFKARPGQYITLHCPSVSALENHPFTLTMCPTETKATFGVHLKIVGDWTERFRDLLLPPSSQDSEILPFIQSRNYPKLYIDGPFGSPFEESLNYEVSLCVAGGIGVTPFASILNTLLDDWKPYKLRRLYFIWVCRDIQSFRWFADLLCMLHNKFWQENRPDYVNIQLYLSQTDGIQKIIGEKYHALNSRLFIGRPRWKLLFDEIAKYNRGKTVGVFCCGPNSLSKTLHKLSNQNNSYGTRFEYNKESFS
Chain of NADPH oxidase 5 (Homo sapiens) (Q96PH1 whole entry, looked up): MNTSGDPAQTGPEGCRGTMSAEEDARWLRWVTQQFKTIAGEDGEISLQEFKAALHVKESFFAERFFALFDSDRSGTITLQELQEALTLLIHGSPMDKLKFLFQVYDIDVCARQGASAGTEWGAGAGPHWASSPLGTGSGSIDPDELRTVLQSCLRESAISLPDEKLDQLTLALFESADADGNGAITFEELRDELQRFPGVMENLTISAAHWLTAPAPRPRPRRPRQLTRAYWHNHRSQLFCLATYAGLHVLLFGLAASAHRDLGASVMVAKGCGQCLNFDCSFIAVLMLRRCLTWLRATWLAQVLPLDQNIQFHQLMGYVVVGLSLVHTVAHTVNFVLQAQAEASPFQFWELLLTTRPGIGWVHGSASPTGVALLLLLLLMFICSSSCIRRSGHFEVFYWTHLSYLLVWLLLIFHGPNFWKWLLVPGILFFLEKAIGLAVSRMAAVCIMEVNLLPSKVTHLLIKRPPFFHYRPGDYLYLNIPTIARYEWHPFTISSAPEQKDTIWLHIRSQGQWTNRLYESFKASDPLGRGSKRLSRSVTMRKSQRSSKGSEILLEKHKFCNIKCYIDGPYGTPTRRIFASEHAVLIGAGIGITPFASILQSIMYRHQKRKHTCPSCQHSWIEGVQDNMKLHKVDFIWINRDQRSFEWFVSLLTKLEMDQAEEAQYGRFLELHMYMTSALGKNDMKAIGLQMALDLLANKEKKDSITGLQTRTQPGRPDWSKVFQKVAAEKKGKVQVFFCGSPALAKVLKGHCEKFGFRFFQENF

`CN(C)C(=O)[C@@]1(Cc2ccccc2N=[N+]=[N-])N=C(c2ccc(OCCCO)cc2)O[C@H]1c1ccccc1`: the z-score in assay [1] is -0.369 (inactive); in assay [3] it was 25.7 (active); in assay [4] it was 12.4 (active); in assay [5], 2.85 (inactive); in [6] it was 1.94 (inactive); in assay [7] it was -0.482. Moreover, the z-score in assay [8] was -3.93 (inactive); in [9], 0.711 (inactive); in assay [10] it was -2.45; in [11], -1.85; in assay [12] it was 0.574; in [13], -0.954. Further, the z-score was -2.99 in assay [14]; -3.67 in [15]; 0.517 in assay [16]; 0.0738 (inactive) in assay [17]; -1.25 in assay [18]; -1.67 in [19]. Moreover, the z-score in [20] was -2.2 (inactive). In [2], this compound showed a composite z-score of 0.465.

As to `C=CCC(OC(C)=O)[C@@H]1[C@@H](N(Cc2cccc3ccccc23)C(=O)c2cccc3ccccc23)c2cc(OCCCO)ccc2N1C(=O)c1ccc2ccccc2c1` (stereo not given in full), the z-score was 0.0047 (inactive) in assay [1]; 0.529 (inactive) in [3]; -0.128 (inactive) in assay [4]; 1.41 (inactive) in [5]; 0.0897 (inactive) in assay [6]; 0.914 in assay [7]. The z-score in assay [8] was -2.77 (inactive); in assay [9] it was -1.09 (inactive); in assay [10], -2.66; in assay [11] it was -0.0249; in assay [12], 0.521; in assay [13] it was -0.184. In addition, the z-score in assay [14] was -0.189; in [15], 0.0694; in assay [16], 2.48; in assay [17], -0.419 (inactive); in [18], 0.489; in assay [19], 0.591. In [20], the z-score was 0.933 (inactive). The compound further registered a composite z-score in assay [2] of -0.333.

Regarding `COCCOC(=O)N1C(=O)[C@@]2(c3cc(C#CCCO)ccc31)[C@H](C(N)=O)[C@H]1C(=O)O[C@H](c3ccccc3)[C@H](c3ccccc3)N1[C@@H]2c1ccc(OCCO)cc1`, the z-score in assay [1] is -0.138 (inactive); in assay [3], 23.4 (active); in assay [4], 5.49 (inactive); in assay [5], 1.88 (inactive); in [6], 1.3 (inactive); in [7], 0.388. Besides, the z-score in assay [8] was 1.78 (inactive); in assay [9], 1.1 (inactive); in assay [10] it was 0.785; in [11], 0.518; in assay [12], 0.0809; in assay [13], 0.325. Moreover, the z-score was -0.971 in assay [14]; -0.859 in assay [15]; -1.78 in assay [16]; 0.959 (inactive) in assay [17]; -0.505 in assay [18]; -0.0622 in assay [19]. The z-score in assay [20] is -0.0958 (inactive). In assay [2], this compound registered a composite z-score of 0.157.

Take `[N-]=[N+]=NCc1ccccc1C[C@]1(C(=O)N2CCOCC2)COC(c2ccc(OCCCO)cc2)=N1`: the z-score in assay [1] was 2.57 (inactive); in assay [3], 26.6 (active); in [4], 15 (active); in [5] it was 3.85 (inactive); in [6], 2.64 (inactive); in [7], 0.338. For the same compound, the z-score was -3.84 (inactive) in assay [8]; -0.698 (inactive) in [9]; -3.14 in assay [10]; 0.0386 in assay [11]; 0.926 in [12]; 0.383 in assay [13]. The z-score is -3.46 in assay [14]; -2.89 in [15]; 1.72 in [16]; 0.665 (inactive) in assay [17]; -0.843 in assay [18]; -0.968 in [19]. In assay [20], the z-score was -0.36 (inactive). In assay [2], this compound came in with a composite z-score of 0.691.

With `COc1ccc([Si](C)(C)[C@@H]2[C@@H](CC(=O)N3Cc4ccccc4C[C@H]3CO)O[C@]3(C(=O)N(c4ccccc4)c4ccccc43)[C@H]2C)cc1`, the z-score in assay [1] was 0.162 (inactive); in assay [3], 6.47 (inactive); in assay [4], 1.76 (inactive); in assay [5], 0.168 (inactive); in [6] it was 1.65 (inactive); in assay [7] it was 0.947. Moreover, the z-score in assay [8] is 0.651 (inactive); in assay [9], 0.71 (inactive); in assay [10] it was 0.544; in assay [11] it was -0.77; in assay [12], 0.703; in assay [13], -2.85. For the same compound, the z-score in assay [14] is -2.37; in assay [15], -4.35; in [16] it was 1.37; in [17], 0.631 (inactive); in assay [18], -1.06; in [19], -2.08. Moreover, the z-score in [20] is -1.39 (inactive). In assay [2], this compound displayed a composite z-score of 0.855.

`CCN(CC)c1ccc(N2CC=CC34O[C@@H]5C=CCCOC(=O)C5[C@H]3C(=O)N(CCO)[C@@H]4C2=O)cc1` (stereo not given in full): the z-score in [1] was 0.286 (inactive); in [3], 1.03 (inactive); in [4], 0.537 (inactive); in [5], 0.836 (inactive); in assay [6] it was 0.159 (inactive); in assay [7], -0.616. Further, the z-score is 0.697 (inactive) in assay [8]; -0.513 (inactive) in assay [9]; 1.11 in [10]; -0.126 in [11]; 1.11 in assay [12]; -0.618 in assay [13]. Further, the z-score in assay [14] is 0.766; in assay [15], -0.073; in [16] it was -0.178; in assay [17], 0.0903 (inactive); in assay [18], 0.277; in assay [19], 0.639. The z-score in assay [20] is -0.0198 (inactive). This compound had a composite z-score in [2] of -0.155.

Regarding `CC(C)C[C@@H]1NC(=O)[C@H]2C[C@@H](C(=O)NCCCCCN)[C@@H](c3cccc(OCCO)c3)N2C1=O`, the z-score in assay [1] was 1.25 (inactive); in assay [3], 3.07 (inactive); in assay [4], -0.328 (inactive); in assay [5], 2.27 (inactive); in assay [6] it was -2.15 (inactive); in assay [7] it was 2.13. Also, the z-score is 1.33 (inactive) in assay [8]; 0.993 (inactive) in [9]; 2.1 in assay [10]; 0.779 in [11]; 0.57 in [12]; 1.3 in assay [13]. Also, the z-score in assay [14] is 0.64; in [15], -0.0687; in assay [16], 1.07; in assay [17], 0.97 (inactive); in [18], -0.336; in assay [19], -0.16. In addition, the z-score in [20] is 0.11 (inactive). This compound showed a composite z-score in [2] of -0.0172.

Turning to `CCCNC(=O)[C@@]1(C)c2ccccc2C(=O)N(Cc2ccccc2)[C@H]1c1ccc(CO)cc1`, the z-score is 1.3 (inactive) in [1]; 3.35 (inactive) in assay [3]; 0.505 (inactive) in [4]; 0.231 (inactive) in assay [5]; 0.157 (inactive) in assay [6]; 0.0612 in assay [7]. Further, the z-score is -0.703 (inactive) in assay [8]; -0.0486 (inactive) in assay [9]; 0.885 in assay [10]; -0.0623 in [11]; 0.47 in assay [12]; 1.03 in assay [13]. Also, the z-score in assay [14] is -0.542; in assay [15], 0.485; in assay [16], 4.13; in [17], -0.0853 (inactive); in assay [18], -0.415; in [19] it was 1.14. The z-score in assay [20] is 1.47 (inactive). The compound also came in with a composite z-score in assay [2] of 0.594.
